Results filed as inconclusive are left out. The source made the active and inactive calls. The call rests on the fitted dose curve; in most records, active means well fitted curve in the direction sought with a large enough effect; inconclusive means small, poorly fitted or top-dose-only effect, or another doubt; inactive means no such curve, though single readings can be large; an effect the other way counts as inactive or inconclusive.
Legend:
[1] = qHTS of pediatric cancer cell lines to identify multiple opportunities for drug repurposing: Primary screen for RD cells (AID 1347104); further: nearly all actives have a fitted effect of over 55% in size
In short: (§1)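 Readout: CellTiter-Glo luminescence, 48 h treatment. Controls DMSO (neutral) and bortezomib 2.3 µM final (positive). Potency and efficacy taken from primary-screen concentration-response curves.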

[2] = qHTS of pediatric cancer cell lines to identify multiple opportunities for drug repurposing: Primary screen for MG 63 (6-TG R) cells (AID 1347105); further: nearly all actives have a fitted effect of over 50% in size
In short: as §1

[3] = qHTS of pediatric cancer cell lines to identify multiple opportunities for drug repurposing: Primary screen for control Hh wild type fibroblast cells (AID 1347106);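 further: series mostly up to about 46 µM; a drop in luminescence marks cytotoxicity and a rise apparent proliferation; nearly all actives have a fitted effect of over 55% in size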
In short: (§2)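 Cells (500-1,000/well) in growth media were settled 5 h at 37 degrees C, then given compounds for 48 h. Viability was read as CellTiter-Glo luminescence. Primary runs used MIPE at 11 points (0.78 nM-46 µM) and NPC at 8 points (0.59 nM-46 µM); follow-ups used 11 points.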

[4] = qHTS of pediatric cancer cell lines to identify multiple opportunities for drug repurposing: Primary screen for Rh30 cells (AID 1347107); further: series mostly up to about 46 µM; nearly all actives have a fitted effect of over 75% in size
In short: as §2

[5] = qHTS of pediatric cancer cell lines to identify multiple opportunities for drug repurposing: Primary screen for Rh41 cells (AID 1347108);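 further: series mostly up to about 46 µM; luminescence drop marks cytotoxic hits; nearly all actives have a fitted effect of over 70% in size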
In short: as §1

Measured: Potency

COC1CC(=C(c2cccs2)c2cccs2)C[N+](C)(C)C1 (stereo not drawn)
inactive: all assays above

CN1C(=O)CCS(=O)(=O)C1c1ccc(Cl)cc1 (stereo not drawn)
inactive: all assays above

C[C@]12CC[C@H]3[C@@H](CCC4=CC(=O)CC[C@@H]43)[C@@H]1CC[C@@H]2OC(=O)CCC1CCCCC1
inactive: all assays above

C[C@H]1[C@@H]2Cc3ccc(O)cc3[C@@]1(C)CCN2C
inactive: all assays above

CC(=O)OCC1=C(C(=O)O)N2C(=O)[C@@H](N)[C@H]2SC1
inactive: all assays above

C=C(C)[C@H]1CN[C@H](C(=O)O)[C@H]1CC(=O)O
inactive: all assays above

COP(=S)(OC)SCN1C(=O)c2ccccc2C1=O
not listed: [5]
inactive: all other assays above

C[N+]1(CCF)[C@@H]2CC[C@H]1CC(OC(=O)C(O)(c1ccccc1)c1ccccc1)C2 (stereo partly drawn)
inactive: all assays above

C=CCN1C[C@H](C)N([C@H](c2ccc(C(=O)N(CC)CC)cc2)c2cccc(OC)c2)C[C@H]1C
inactive: all assays above

O=[N+]([O-])O[C@H]1CO[C@H]2[C@@H]1OC[C@H]2O[N+](=O)[O-]
inactive: all assays above

Nc1ccc([As](=O)(O)O)cc1
inactive: all assays above

COc1cc(CC(C)N)cc(OC)c1OC (stereo not drawn)
inactive: all assays above

CCN(CC)C(=O)[C@@H]1C=C2c3cccc4[nH]cc(c34)C[C@H]2N(C)C1
not listed: [5]
inactive: all other assays above

Clc1ccccc1N1CCNCC1
inactive: all assays above

C[C@H](N)C(=O)c1ccccc1
inactive: all assays above

Clc1cccc(SC2CCNCC2)n1
inactive: all assays above

ClCCN1CCCC1
inactive: all assays above

COc1ccc2c3c1O[C@H]1[C@H](O)CC[C@H]4[C@@H](C2)N(C)CC[C@@]341
inactive: all assays above

CNCC(=O)c1ccc(O)c(O)c1
inactive: all assays above

CC(C)(N)Cc1ccccc1Cl
inactive: all assays above

O=C1OC(c2ccc(O)c(S(=O)(=O)O)c2)(c2ccc(O)c(S(=O)(=O)O)c2)c2c(Br)c(Br)c(Br)c(Br)c21
inactive: all assays above

CN(C)CCc1c[nH]c2cccc(OP(=O)(O)O)c12
inactive: all assays above

CC(C)C[C@H](CN)CC(=O)O
not listed: [5]
inactive: all other assays above

c1ccc2c(c1)sc1ccccc12
inactive: all assays above

C[C@]12Cc3cn[nH]c3C[C@@H]1CC[C@@H]1[C@@H]2CC[C@@]2(C)[C@H]1CC[C@]2(C)O
not listed: [5]
inactive: all other assays above

CC(C)(C)NCC(O)c1ccccc1Cl (stereo not drawn)
inactive: all assays above

COP(=S)(OC)Oc1ccc(S(=O)(=O)N(C)C)cc1
inactive: all assays above

CCC(C)C(C)(COC(N)=O)COC(N)=O (stereo not drawn)
inactive: all assays above

C=CCC1(C(C)CC)C(=O)NC(=O)NC1=O (stereo not drawn)
not listed: [5]
inactive: all other assays above

CC(C)c1cccc(C(C)C)c1O
inactive: all assays above

CCCCCCCCCC(=O)O[C@H]1CC[C@H]2[C@@H]3CCC4=CC(=O)CC[C@@H]4[C@H]3CC[C@]12C
inactive: all assays above

CC(Cc1ccccc1)NCCn1cnc2c1c(=O)n(C)c(=O)n2C (stereo not drawn)
inactive: all assays above

COc1cc(CCN)cc(OC)c1OC
not listed: [5]
inactive: all other assays above

CCN(CC)CCc1c[nH]c2ccccc12
not listed: [5]
inactive: all other assays above

NNc1ccccc1
inactive: all assays above

C[C@]12CC[C@@H]3c4ccc(OC(=O)N(CCCl)CCCl)cc4CC[C@H]3[C@@H]1CC[C@@H]2O
inactive: all assays above

Nc1ccccc1C(=O)O
inactive: all assays above

O=C1c2ccccc2C(=O)c2ccccc21
inactive: all assays above

Oc1ccc(Cl)cc1
inactive: all assays above

CC(C)=CC1C(C(=O)OCN2C(=O)C3=C(CCCC3)C2=O)C1(C)C (stereo not drawn)
inactive: all assays above

CC(=O)C1CCOC1=O (stereo not drawn)
inactive: all assays above

NC1=NC(=O)C(c2ccccc2)O1 (stereo not drawn)
inactive: all assays above

NCCc1ccc(O)cc1
inactive: all assays above

COc1cc(OC)c(OC)cc1C=O
inactive: all assays above

CC(C)NC(C)C
inactive: all assays above

COC(=O)C(Cl)C(=O)OC
inactive: all assays above

Nc1ccccc1
inactive: all assays above

COc1cccc([C@@]2(O)CCCC[C@@H]2CN(C)C)c1
inactive: all assays above

Nc1nc(N)nc(NC2CC2)n1
inactive: all assays above

CCCOC(=O)c1cncn1C(C)c1ccccc1 (stereo not drawn)
inactive: all assays above

C[C@]12CC[C@@H]3c4ccc(OC(=O)N(CCCl)CCCl)cc4CC[C@H]3[C@@H]1CC[C@@H]2OP(=O)(O)O
inactive: all assays above

CCOC(=O)CC(SP(=S)(OC)OC)C(=O)OCC (stereo not drawn)
inactive: all assays above

O=c1oc2ccccc2c(O)c1Cc1c(O)c2ccccc2oc1=O
inactive: all assays above

C[C@]12CCC(=O)C=C1CC[C@@H]1[C@@H]2CC[C@]2(C)C(=O)CC[C@@H]12
inactive: all assays above

C[C@@H]1CC2=CC(=O)CC[C@@H]2[C@H]2CC[C@@]3(C)[C@@H](CC[C@]3(C)O)[C@@H]21
inactive: all assays above

CC(C)c1c(CN(C)C(C)Cc2ccccc2)n(C)n(-c2ccccc2)c1=O (stereo not drawn)
inactive: all assays above

CC1(C)C(C=C(Cl)Cl)C1C(=O)OC(C#N)c1cccc(Oc2ccccc2)c1 (stereo not drawn)
inactive: all assays above

CN1CCC(O)(c2ccc(F)cc2)C(C(=O)c2ccc(F)cc2)C1 (stereo not drawn)
inactive: all assays above

[N-]=[N+]=CC(=O)OC[C@H](N)C(=O)O
inactive: all assays above

CCC1(c2ccccc2)C(=O)N(COC)C(=O)N(COC)C1=O
inactive: all assays above

O=c1[nH]c2ccccc2n1C1CCNCC1
inactive: all assays above

COC(=O)[C@@H](N)CCCN/C(N)=N/[N+](=O)[O-]
inactive: all assays above

CC[N+]1(CC)CCC(OC(=O)C(O)(c2ccccc2)c2ccccc2)C1 (stereo not drawn)
inactive: all assays above

CN1C(=O)COc2c(C(=O)NC3CN4CCC3CC4)cc(Cl)cc21 (stereo not drawn)
inactive: all assays above

CC(=O)NC1CCSC1=O (stereo not drawn)
inactive: all assays above

CC(C)(C)NCC(O)c1cc(Cl)c(N)c(C(F)(F)F)c1 (stereo not drawn)
inactive: all assays above

— PubChem BioAssay (NCATS)
